Where “and” joins values, the source holds several entries; their conditions need not be identical. Equal entries are not always repeated. A number with no mark means an inactive call. Results filed as inconclusive are left out. Entries that show only a call come without a potency. Calls of active or inactive are those of the source. Unless noted, the call rests on the fitted dose curve; in most records, active means well fitted curve in the direction sought with a large enough effect; inconclusive means small, poorly fitted or top-dose-only effect, or another doubt; inactive means no such curve, though single readings can be large; an effect the other way counts as inactive or inconclusive.
How the values were obtained:
Es-2 = assay: Primary qHTS to identify gynecologic anti-cancer compounds using libraries of approved drugs and bioactive compounds (AID 1345084); conditions: Gynecologic cancer cell panel viability, ATPlite luminescence, 48 h; series mostly up to 57.5 µM; further: nearly all actives have a fitted effect of over 55% in size; further: potency means the concentration at half of the fitted maximal effect
Procedure, shortened: (§1)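 ATP-based viability (ATPlite), 1,000 cells/well, 16 h pre-incubation, 48 h compound at 37 C, 5% CO2, 15 min RT before read.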

HeLa = assay: as above; conditions: Gynecologic cancer cell panel viability, ATPlite luminescence, 48 h; series mostly up to 57.5 µM
Procedure, shortened: as §1

Hek293T = assay: as above; conditions: Gynecologic cancer cell panel viability, ATPlite luminescence, 48 h, control line for the selectivity index; series mostly up to 57.5 µM
Procedure, shortened: as §1

PA-1 = assay: as above; conditions: Gynecologic cancer cell panel viability, ATPlite luminescence, 48 h; series mostly up to 57.5 µM
Procedure, shortened: as §1

SKOV3 = assay: as above; conditions: Gynecologic cancer cell panel viability, ATPlite luminescence, 48 h; series mostly up to 57.5 µM
Procedure, shortened: as §1

Tov-21-G = assay: as above; conditions: Gynecologic cancer cell panel viability, ATPlite luminescence, 48 h; series mostly up to 57.5 µM
Procedure, shortened: as §1

Tov112D = assay: as above; conditions: Gynecologic cancer cell panel viability, ATPlite luminescence, 48 h; series mostly up to 57.5 µM
Procedure, shortened: as §1

astro = assay: Drug repurposing screens with cells derived from glioblastoma tumor samples (AID 1345199); conditions: viability, ATP luminescence, 48 h; series mostly up to 45.9 µM; further: nearly all actives have a fitted effect of over 40% in size; further: potency means the concentration at half of the fitted maximal effect
Procedure, shortened: (§2)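 Four patient lines of CD133+ GBM neurospheres were screened at several concentrations; hits were retested in those lines plus three slower-growing GBM lines, using 48-hour treatment and ATP-based viability.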

CAOV3 = assay: Primary qHTS to identify gynecologic anti-cancer compounds using libraries of approved drugs and bioactive compounds (AID 1345084); conditions: Gynecologic cancer cell panel viability, ATPlite luminescence, 48 h; series mostly up to 57.5 µM; further: nearly all actives have a fitted effect of over 55% in size; further: potency means the concentration at half of the fitted maximal effect
Procedure, shortened: as §1

CASKI = assay: as above; conditions: Gynecologic cancer cell panel viability, ATPlite luminescence, 48 h; series mostly up to 57.5 µM
Procedure, shortened: as §1

JEG-3 = assay: as above; conditions: Gynecologic cancer cell panel viability, ATPlite luminescence, 48 h; series mostly up to 57.5 µM
Procedure, shortened: as §1

OV90 = assay: as above; conditions: Gynecologic cancer cell panel viability, ATPlite luminescence, 48 h; series mostly up to 57.5 µM
Procedure, shortened: as §1

[1] = Drug repurposing screens with cells derived from glioblastoma tumor samples (AID 1345199); conditions: GBM patient neurospheres viability, ATP luminescence, 48 h; further: nearly all actives have a fitted effect of over 40% in size; further: potency means the concentration at half of the fitted maximal effect
Procedure, shortened: as §2

C33A = assay: Primary qHTS to identify gynecologic anti-cancer compounds using libraries of approved drugs and bioactive compounds (AID 1345084); conditions: Gynecologic cancer cell panel viability, ATPlite luminescence, 48 h; series mostly up to 57.5 µM; further: nearly all actives have a fitted effect of over 55% in size; further: potency means the concentration at half of the fitted maximal effect
Procedure, shortened: as §1

[2] = molecular target: Nuclear receptor subfamily 1 group I member 2 (Rattus norvegicus) (UniProt Q9R1A7); assay: qHTS assay for small molecule activators of the rat pregnane X receptor (rPXR) signaling pathway (AID 651751; call rule not given here); conditions: rPXR reporter cells, luciferase (One-Glo), 24 h
Sequence of Nuclear receptor subfamily 1 group I member 2 (Rattus norvegicus) (Q9R1A7 whole entry, looked up): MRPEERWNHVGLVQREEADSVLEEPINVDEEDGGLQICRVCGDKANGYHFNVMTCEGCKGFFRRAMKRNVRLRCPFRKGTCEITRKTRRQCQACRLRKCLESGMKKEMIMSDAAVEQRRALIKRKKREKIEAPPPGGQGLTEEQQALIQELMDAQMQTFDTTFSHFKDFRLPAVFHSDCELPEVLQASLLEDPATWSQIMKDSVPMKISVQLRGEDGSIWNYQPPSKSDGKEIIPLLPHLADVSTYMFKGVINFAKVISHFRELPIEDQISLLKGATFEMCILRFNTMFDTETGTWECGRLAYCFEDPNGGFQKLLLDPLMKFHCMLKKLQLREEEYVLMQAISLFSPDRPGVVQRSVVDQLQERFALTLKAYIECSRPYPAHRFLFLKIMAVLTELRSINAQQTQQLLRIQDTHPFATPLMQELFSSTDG

[3] = at 45.9 µM (top of the series), tumour line B
[4] = at 45.9 µM (top of the series), tumour line D
[5] = at 46 µM (top of the series), tumour line A
[6] = at 46.1 µM (top of the series), tumour line C

## CCCSc1ccc2nc(NC(=O)OC)[nH]c2c1
Es-2
  Potency: 3550 nM (active)
HeLa
  Potency: 2000 nM (active)
Hek293T
  Potency: 891 nM (active)
PA-1
  Potency: 1580 nM (active)
SKOV3
  Potency: 2240 nM (active)
Tov-21-G
  Potency: 2000 nM (active)
Tov112D
  Potency: 1120 nM (active)
astro
  Potency: 501 nM (active)

## Cc1onc(-c2c(F)cccc2Cl)c1C(=O)N[C@@H]1C(=O)N2[C@@H]1SC(C)(C)[C@@H]2C(=O)O
CAOV3
  Potency: inactive
CASKI
  Potency: inactive
Es-2
  Potency: inactive
HeLa
  Potency: inactive
Hek293T
  Potency: inactive
JEG-3
  Potency: inactive
OV90
  Potency: inactive
PA-1
  Potency: inactive
SKOV3
  Potency: inactive
Tov-21-G
  Potency: inactive
Tov112D
  Potency: inactive
[1]; [3]
  activity, negative = cell killing: -10.7% and -14.2%
[1]; [4]
  activity, negative = cell killing: 14.3% and -22.2%
[1]; [5]
  activity, negative = cell killing: -14.1% and -18%
[1]; [6]
  activity, negative = cell killing: 9.01% and 7.31%
astro
  Potency: inactive

## O=C(O)[C@H](CC(=O)N1C[C@H]2CCCC[C@H]2C1)Cc1ccccc1
C33A
  Potency: inactive
CAOV3
  Potency: inactive
CASKI
  Potency: inactive
Es-2
  Potency: inactive
HeLa
  Potency: inactive
Hek293T
  Potency: inactive
JEG-3
  Potency: inactive
OV90
  Potency: inactive
PA-1
  Potency: inactive
SKOV3
  Potency: inactive
Tov-21-G
  Potency: inactive
Tov112D
  Potency: inactive
[1]; [3]
  activity, negative = cell killing: -13.2%
[1]; [4]
  activity, negative = cell killing: -11.7%
[1]; [5]
  activity, negative = cell killing: -25.9%
[1]; [6]
  activity, negative = cell killing: -20.5%

## NC(=O)C(c1ccccc1)(c1ccccc1)[C@@H]1CCN(CCc2ccc3c(c2)CCO3)C1
C33A
  Potency: inactive
CASKI
  Potency: inactive
Es-2
  Potency: inactive
HeLa
  Potency: inactive
Hek293T
  Potency: inactive
JEG-3
  Potency: inactive
PA-1
  Potency: inactive
Tov-21-G
  Potency: inactive
Tov112D
  Potency: inactive

## CC(C(=O)O)c1ccc(C(=O)c2cccs2)cc1 (configuration not stated)
C33A
  Potency: inactive
CASKI
  Potency: inactive
Es-2
  Potency: inactive
HeLa
  Potency: inactive
Hek293T
  Potency: inactive
JEG-3
  Potency: inactive
OV90
  Potency: inactive
PA-1
  Potency: inactive
SKOV3
  Potency: inactive
Tov-21-G
  Potency: inactive
Tov112D
  Potency: inactive
[1]; at 20 µM (top of the series), tumour line C
  activity, negative = cell killing: 9.23%
[1]; at 21.2 µM (top of the series), tumour line B
  activity, negative = cell killing: -14.5%
[1]; at 21.2 µM (top of the series), tumour line D
  activity, negative = cell killing: -0.88%
[1]; at 21.3 µM (top of the series), tumour line A
  activity, negative = cell killing: -13%

## O=C(O)CC1CC(c2ccccc2)=NO1 (configuration not stated)
C33A
  Potency: inactive
CASKI
  Potency: inactive
Es-2
  Potency: inactive
HeLa
  Potency: inactive
Hek293T
  Potency: inactive
JEG-3
  Potency: inactive
OV90
  Potency: inactive
PA-1
  Potency: inactive
SKOV3
  Potency: inactive
Tov-21-G
  Potency: inactive
Tov112D
  Potency: inactive

## Nc1ccc(O)c([N+](=O)[O-])c1
C33A
  Potency: inactive
CASKI
  Potency: inactive
Es-2
  Potency: inactive
HeLa
  Potency: inactive
Hek293T
  Potency: inactive
JEG-3
  Potency: inactive
PA-1
  Potency: inactive
SKOV3
  Potency: inactive
Tov-21-G
  Potency: inactive
Tov112D
  Potency: inactive
[2]
  max response: -2.38% and -0.765%

## O=Cc1ccc(O)c(O)c1O
C33A
  Potency: inactive
CASKI
  Potency: inactive
Es-2
  Potency: inactive
HeLa
  Potency: inactive
Hek293T
  Potency: inactive
JEG-3
  Potency: inactive
OV90
  Potency: inactive
PA-1
  Potency: inactive
SKOV3
  Potency: inactive
Tov-21-G
  Potency: inactive
Tov112D
  Potency: inactive

Source: PubChem BioAssay (NCATS)
